# Measured values from PubChem BioAssay.
# A number with no mark means an inactive call. Active and inactive are the calls of the source. Cut-off read from the data, not from the text of the source: active = fold change permeability below about 0.7 or above about 1.3; inactive = in between.
# Assay: compounds altering in vitro BBB leakiness – cell-based, FITC-avidin fluorescence, HTS, primary screen (AID 1963498); note: test concentration not given here
# Conditions: brain endothelial barrier, actives lie on both sides
row,SMILES,fold change permeability
1,CN(C)c1nc(N(C)C)nc(N(C)C)n1,1.1
2,O=C(O)CCc1ccc(-c2ccc(Br)cc2)n1-c1ccccc1C(F)(F)F,1.2
3,N[C@@H](Cc1cc(CP(=O)(O)O)cc(-c2ccccc2Cl)c1)C(=O)O,0.9
4,CNCCC(Oc1ccccc1OC)c1ccccc1 (centres undefined),0.8
5,C/C(=C\c1ccc(C(=O)O)cc1)c1ccc2c(c1)C(C)(C)CCC2(C)C,1.7 (active)
6,CCCCCCCCCC[Si](C)(C)CCC(=O)NC(Cc1ccc(C)cc1)c1ccccc1 (centres undefined),0.8
7,COc1ccc(Br)cc1S(=O)(=O)NC(=O)/C=C/c1ccccc1Cc1ccc2ccccc2c1,1.1
8,COc1cccc(NC(=O)/C=C/c2ccc(Cl)cc2)c1,1.1
9,Fc1ccc([C@@H]2CCNC[C@H]2COc2ccc3c(c2)OCO3)cc1,1.2
10,O=C(NCc1cccnc1)c1ccc([N+](=O)[O-])o1,1
11,Cc1ccccc1N1CCN(CCc2nnc3n2CCCC3)CC1,0.9
12,CNC(=O)c1c(F)cccc1Nc1nc(Nc2cc3c(cc2OC)CCN3C(=O)CN(C)C)nc2[nH]ccc12,1.6 (active)
13,O=C(Nc1ccncc1)c1cc([N+](=O)[O-])ccc1Cl,1
14,OCCN1CCN(CC/C=C2/c3ccccc3Sc3ccc(C(F)(F)F)cc32)CC1,1.2
15,CC(C)C(=O)c1c(C(C)C)nn2ccccc12,1.3 (active)
16,O=C(O)c1cccnc1C(=O)O,1.1
17,O=C(O)Cc1ccc(O)c(O)c1,1
18,Cc1ccc(-n2sc(=O)n(Cc3ccc(F)cc3)c2=O)cc1,1.1
19,O=C(O)CCc1ccc(NCc2cccc(Oc3ccccc3)c2)cc1,0.7 (active)
20,CC1CCN(CC[C@H]2CCCN2S(=O)(=O)c2cccc(O)c2)CC1,0.7 (active)

row,SMILES,fold change permeability
1,CN1CCC(=C2c3ccccc3CC(=O)c3sccc32)CC1,1.4 (active)
2,OCCN1CCN(CCCN2c3ccccc3C=Cc3ccccc32)CC1,1.2
3,COc1ccc(C2CNC(=O)C2)cc1OC1CCCC1 (centres undefined),1.1
4,COC(=O)C1=C(C)NC(C)=C(C(=O)O[C@@H]2CCCN(Cc3ccccc3)C2)[C@@H]1c1cccc([N+](=O)[O-])c1,1.4 (active)
5,O=C1c2cccc3c2[C@H](CCC3)CN1[C@@H]1CN2CCC1CC2,1.3 (active)
6,Nc1nc(Cl)nc2c1ncn2[C@@H]1O[C@H](CO)[C@@H](O)[C@H]1O,0.9
7,Fc1cccc(/C=N\N=C/c2cccc(F)c2)c1,0.8
8,N[C@@H](Cc1ccc(F)cc1)C(=O)O,0.8
9,C=CCN1CCc2cc(O)c(O)cc2C(c2ccccc2)C1 (centres undefined),0.7 (active)
10,COc1ccccc1N1CCN(CC(O)COc2cccc3ccccc23)CC1 (centres undefined),0.8
11,Cc1cc(O)c2c(c1)C(=O)c1cc(O)cc(O)c1C2=O,1.3 (active)
12,CCCCS(=N)(=O)CC[C@H](N)C(=O)O (some centres undefined),0.9
13,CCCCOc1cc(CC2CNC(=O)N2)ccc1OC (centres undefined),0.8
14,COc1ccc(CCn2nnnc2C2(c3ccc(C)cc3)CC2)cc1,1.6 (active)
15,CC(=O)/C(C)=N/O,1
16,COc1ccc(S(=O)(=O)N(CC(=O)NO)CC(C)C)cc1,1.1
17,CC(=O)SCC[N+](C)(C)C,0.8
18,CC(/C=C/c1cccc(Oc2ccc(F)cc2)c1)N(O)C(N)=O (centres undefined),1.1
19,N[C@@H](Cc1ccc(O)c(O)c1)C(=O)O,0.8
